# Source: PubChem (The Scripps Research Institute Molecular Screening Center)
# The list is not random: actives were taken first. Their share in the collection is about 2.6%.
# Ba/F3 V617F tox – loss of viability in JAK2V617F-driven Ba/F3 cells. Ba/F3 EpoR-JAK2V617F viability, ATP luminescence. inhibition, % at 5.6 µM. hit rate 1.1% among 220,000. AID 1446;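 active = inhibition above the campaign mean plus 3 SD over all tested compounds, cut at about 24% in these data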;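 also: cytokine-independent growth of Ba/F3 cells driven by EpoR plus mutant JAK2; 0% = DMSO-treated cells and 100% = JAK inhibitor I control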
# BaF3 parental – counter-screen for JAK2V617F inhibitors: parental Ba/F3 viability inhibitors | CellTiter-Glo ATP luminescence | inhibition, % at 5.6 µM | hit rate 1.1% among 220,000 | AID 1486;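 active = inhibition above a per-campaign cutoff, the mean inhibition of all tested compounds plus 3 SD, cut at about 27% in these data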;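 also: 0% = DMSO wells and 100% = JAK Inhibitor I control wells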
# IEC-6 cytotox – IEC-6 cytotoxicity, counter-screen for KLF5 inhibitors; luminescence viability; hit rate 0.78% among 290,000; inhibition, % at 5 µM;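 also: 0% = plate median of test compound wells and 100% = cytotoxic reference compound wells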
# GPR7 antag – human neuropeptides B/W receptor 1 antagonism; P48145; GPR7-expressing cells, fluorescence antagonist assay; inhibition, % at 4.4 µM; hit rate 1.1% among 290,000; AID 1861; in the data active = inhibition above about 16%, passing the limit was not always enough;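 also: cells stimulated with the agonist NPW; 0% = agonist with vehicle and 100% = vehicle without agonist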
# Target sequence (P48145 whole entry, looked up): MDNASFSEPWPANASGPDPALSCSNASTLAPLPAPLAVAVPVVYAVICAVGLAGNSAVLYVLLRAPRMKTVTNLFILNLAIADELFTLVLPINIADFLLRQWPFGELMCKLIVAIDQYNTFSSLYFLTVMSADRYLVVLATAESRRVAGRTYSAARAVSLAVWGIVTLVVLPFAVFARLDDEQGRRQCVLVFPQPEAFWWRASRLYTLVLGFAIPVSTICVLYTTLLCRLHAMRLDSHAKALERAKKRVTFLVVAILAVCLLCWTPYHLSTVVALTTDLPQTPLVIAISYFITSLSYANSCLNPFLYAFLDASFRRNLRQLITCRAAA
# FID counter – displaces DNA intercalator in HCV helicase counter-screen; hit rate 0.17% among 290,000; inhibition, % at 7.9 µM; AID 1845; DNA fluorescent intercalator displacement, fluorescence; in the data active = inhibition above about 37%;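 also: 0% = vehicle and 100% = reference compound; higher means more ethidium bromide displaced from hairpin DNA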
# KLF5 inh – suppresses KLF5 promoter-driven expression; DLD-1 KLF5 promoter-luciferase reporter, luminescence; inhibition, % at 5 µM; hit rate 0.23% among 290,000; AID 1700;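 active = inhibition above a per-plate limit of that plate's mean compound inhibition plus 3 SD, cut at about 60% in these data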;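 also: 0% = DMSO wells and 100% = LY294002 at 200 µM; higher means less KLF5 promoter-driven luciferase light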
# IEC-6 cytotox cf – IEC-6 cytotoxicity, confirmation assay | IEC-6 rat intestinal epithelial viability, luminescence | hit rate 63% among 1,900 | shares compounds with IEC-6 cytotox | inhibition, % at 5 µM | AID 1907;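 also: 0% = vehicle and 100% = reference cytotoxic drug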
# Active calls of the source: *; nt = not tested or not shown. Rule as the data show it, unless noted: active = inhibition above about 22%; inactive = the rest.
SMILES,Ba/F3 V617F tox,BaF3 parental,IEC-6 cytotox,GPR7 antag,FID counter,KLF5 inh,IEC-6 cytotox cf
COc1cc(CCC(=O)Nc2nnc(C)s2)cc(OC)c1OC,nt,nt,48*,7,-12,46,35*
CC(C)(C)c1cn(-c2ccc(Cl)cc2)c(=S)[nH]1,-3,3,-3,-2,-13,-35,nt
O=S(=O)(Nc1cccc2cccnc12)c1ccc(S(=O)(=O)N2CCCC2)cc1,3,6,32*,7,-23,7,35*
CCC(C)(C(=O)NC1CCCC1)N(Cc1cccs1)C(C)=O (configuration not stated),-2,3,-7,-10,-4,-8,nt
COc1cccc(Nc2nc(N)nc(-c3oc4ccccc4c3C)n2)c1,12,14,25*,-11,-12,-42,35*
CCOC(=O)N=Nc1c2ccccc2c2nc3no[nH]c3nc12,4,14,100*,-5,3,1,102*
O=[N+]([O-])c1ccc(CN2CCOCCOCCN(Cc3ccc([N+](=O)[O-])cc3)CCOCC2)cc1,-1,2,-3,8,10,-20,nt
O=[N+]([O-])c1ccc(Nc2ccc(F)cc2)nc1,5,2,4,3,3,-9,nt
CC(=O)c1ccc(N/N=C(/C(N)=O)C2=NC(C)(C)Cc3ccccc32)cc1,-1,0,40*,2,-30,24,33*
CN(C)c1cc(-c2cccc([N+](=O)[O-])c2)oc(=O)c1Cl,-3,4,-4,-8,2,-25,nt
CC(=O)c1cccc(NC(=S)Nc2cccc3ccccc23)c1,nt,nt,28*,-9,0,-38,-1
COc1ccc(S(=O)Cc2ccc(C(=O)N3CCN(c4cccc(C)c4C)CC3)o2)cc1 (configuration not stated),nt,nt,32*,4,-44,25,37*
Clc1cccc2c1Sc1ccccc1CC2N1CCNCC1 (configuration not stated),6,8,23*,58*,35,1,9
COc1ccccc1OCC(=O)NNC(=O)c1cccs1,-1,5,-4,0,-4,-35,nt
CNCCCC1c2ccccc2C=Cc2ccccc21,11,0,2,13,14,-24,nt
CCCCCCN1C=CC(=C2C(=O)c3ccccc3C2=O)C=C1,5,11,5,-5,-1,-92,nt
O=c1[nH]c(C2CCN(S(=O)(=O)c3cccc(Cl)c3)CC2)nc2c1nnn2Cc1ccccc1,nt,nt,3,11,-40,-5,nt
O=S(=O)(Nc1cccc2cccnc12)c1ccccc1,nt,nt,102*,4,-8,10,98*
COc1cc(NC2CCCCC2O)c2nc(-c3ccc(Cl)cc3)ccc2c1 (configuration not stated),-3,0,23*,-15,-18,-52,11
Cc1ccc(C)n1CCN1CCN(CC(=O)Nc2cc(C(F)(F)F)ccc2Cl)CC1,-1,1,4,-13,-6,-14,nt
Cc1cc(-c2ccccc2)nc(N2CCN(c3ccccn3)CC2)n1,2,1,26*,-9,-8,-25,41*
CCc1cccc(CC)c1-n1c(SCn2nnc3ccccc3c2=O)nnc1-c1cccnc1,-2,5,-7,2,-37,-42,nt
O=C(N/N=C/c1ccc(O)cc1)Nc1cccc2nsnc12,2,26,81*,-22,1,-26,91*
CN(C)CCCNc1nc(-c2ccccc2)c2c(c1C#N)CC(C)(C)OC2,-1,-1,-3,0,7,-40,nt
FC(F)Sc1ccc(NC(=S)NC2CCCCC2)cc1,-2,0,6,-2,-4,-44,nt
SMILES,Ba/F3 V617F tox,BaF3 parental,IEC-6 cytotox,GPR7 antag,FID counter,KLF5 inh,IEC-6 cytotox cf
CC(C)C(c1nnnn1C1CCCC1)N1CCC(C(N)=O)CC1 (configuration not stated),1,4,-3,2,-11,-32,nt
Cc1ccccc1CS(=O)(=O)c1ncc(Cl)c(C(=O)Nc2ccc(F)cc2)n1,nt,nt,61*,16,-18,9,10
Cc1cc(S(=O)(=O)Nc2c(C(=O)O)[nH]c3ccccc23)ccc1F,1,-1,-8,-5,-14,29,nt
O=C(CCSCc1ccccc1F)NCc1cccs1,-4,-3,-1,-8,-6,-23,nt
Cc1c(O)ccc(C(=O)CN2CCN(Cc3ccc4c(c3)OCO4)CC2)c1O,6,-2,60*,-1,98*,7,4
COc1cc(S(=O)(=O)Nc2cccc(C)c2)ccc1N=Cc1c(C)[nH]n(-c2ccccc2)c1=O,0,7,13,-4,-2,10,nt
O=C(N/N=C/C(Br)=C/c1ccccc1)c1n[nH]c2c1CCC2,92*,92*,94*,13,-9,-49,3
O=c1c2oc3ccccc3c2ncn1Cc1ccccc1F,-5,-1,34*,-7,-11,-27,12
Cc1ccc(-c2nc(C(Cl)Cl)c3ccccc3n2)cc1,8,4,87*,-17,1,16,99*
CC(C)c1ccc(/C=C/C2=NNC(=O)CC2)cc1,38*,30*,55*,-15,-26,-119,37*
c1ccc(-c2cccc(-c3ccccn3)n2)nc1,94*,85*,81*,-6,-4,53,83*
Cc1ccccc1S(=O)(=O)Nc1ncc(C(F)(F)F)cc1Cl,1,0,7,-2,-8,-15,nt
CC(C)C(=O)Nc1ccc(Cl)cc1-c1nc2ccccc2[nH]c1=O,nt,nt,0,-13,-13,-2,nt
O=C(Cn1c2[n+](c3ccc(C(F)(F)F)cc31)CCCCC2)Nc1ccc(Br)cc1,1,6,-1,-5,25,-40,nt
CN(C)CCOc1ccc2c(c1)Sc1ccccc1CC2=O,-1,2,-6,-4,6,-28,nt
Cc1cc2ncn(CCOc3ccccc3)c2cc1C,3,8,0,-5,-7,-107,nt
Cc1cccc(C)c1NC(=O)c1nc(S(=O)(=O)Cc2ccccc2)ncc1Cl,nt,nt,38*,16,-10,18,15
CC1(C)OC(=O)N(c2ccccn2)C1(C)O (configuration not stated),-7,1,0,18,6,-26,nt
COc1ccc(/C=N/Nc2nnc(C)n2N)cc1OC,7,11,102*,-1,9,10,4
COc1ccc(F)cc1Cn1nc(C(=O)O)c2ccccc2c1=O,nt,nt,36*,6,-20,0,21
O=C(CSc1cccc[n+]1[O-])c1ccccc1Br,7,7,85*,-2,-10,4,7
COc1ccccc1-c1cc(C(F)(F)F)nc(S(C)(=O)=O)n1,5,7,8,6,-3,5,nt
Cc1nc(C(=O)NCC(=O)c2ccc(Cl)cc2)c(C(F)(F)F)o1,4,2,3,-1,-6,2,nt
